Experimental data from PubChem BioAssay.

Assays:
[1] = system: Human papillomavirus type 1a protein E7 (residues 44-93); assay: HPV1a E7 fragment binders on microarrays, primary screen, biochemical, small-molecule microarray, residues 44-93, 635 nm fluorescence (AID 1108); details: small-molecule microarray binding, fluorescence 635 nm; higher = more signal;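 also: E7 fragment applied at 1 µg/mL in TBST for 1 h at 4 C; score combines spot fluorescence with its signal to noise ratio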
[2] = modulators of HCV replicon luciferase signal, primary screen, HCV replication inhibitor project, Huh7 cells, luciferase reporter (AID 1109); details: 48 h, higher = more signal;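 also: huh7 hepatoma cells harbouring a luciferase neomycin HCV replicon reporter; luciferase luminescence as measure of HCV replicon replication; test concentration not given here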
[3] = target: Left-right determination factor 2 (Homo sapiens) (UniProt O00292); assay: LEFTY2 binders on small-molecule microarrays, primary screen, biochemical, small-molecule microarray, 635 nm fluorescence scan (AID 1110); details: LEFTY2 binding, higher = more signal
[4] = target: Calmodulin-1 (Homo sapiens) (UniProt P0DP23); assay: CALM1 binders on microarrays, EGTA buffer, profiling panel, biochemical, small-molecule microarray, Cy5-labelled CALM1 (AID 1111); details: Cy5-CALM1 binding fluorescence, higher = more signal;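 also: labelled calmodulin applied in Tris saline Tween buffer holding calcium plus EGTA and DTT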
[5] = target: Calmodulin-1 (Homo sapiens) (UniProt P0DP23); assay: calcium-bound CALM1 binders on microarrays, profiling panel, artefact control for SMM control-protein annotation, biochemical, small-molecule microarray, Cy5-labelled CALM1, plus calcium (AID 1112); details: Cy5-CALM1 binding fluorescence, higher = more signal;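 also: score merges spot fluorescence with signal to noise from triplicate slides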
[6] = small-molecule microarray binders of probe aWnt5a, primary screen, biochemical, biotinylated probe, 635/667 nm fluorescence (AID 1113); details: higher = more signal;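 also: score merges 667 nm fluorescence intensity with signal-to-noise per printed feature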
[7] = small-molecule microarray binders of probe aShh, primary screen, biochemical, biotinylated probe, 635/667 nm fluorescence (AID 1114); details: higher = more signal;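 also: probe is biotin-labelled aShh protein from a stem cell growth factor screen; measures binding of labelled protein to compounds printed on the slide; score merges feature fluorescence at 667 nm with signal-to-noise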
[8] = small-molecule microarray binders of probe aNog, primary screen, biochemical, biotinylated probe, 635/667 nm fluorescence (AID 1115); details: higher = more signal;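 also: probe is biotinylated aNog protein used at 0.15 µg/mL for 1 h at 4 C; z-score combines 667 nm fluorescence of each spot with its signal to noise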
[9] = target: Torsin-1A-interacting protein 1 (Homo sapiens) (UniProt Q5JTV8); assay: LAP1 binders from COS7 cell lysate, primary screen, small-molecule microarray, 635/667 nm fluorescence (AID 1116); details: COS7-hLAP1 lysate binding, 635 nm fluorescence, higher = more signal
[10] = target: Alpha-bungarotoxin (Bungarus multicinctus) (UniProt P60615); assay: alpha-bungarotoxin binders on microarray, profiling panel, artefact control for SMM control protein annotation, biochemical, small-molecule microarray, Alexa647 label, 635/667 nm fluorescence (AID 1117); details: alpha-BTX-A647 binding fluorescence, higher = more signal
Alpha-bungarotoxin (Bungarus multicinctus), sequence (P60615 whole entry, looked up): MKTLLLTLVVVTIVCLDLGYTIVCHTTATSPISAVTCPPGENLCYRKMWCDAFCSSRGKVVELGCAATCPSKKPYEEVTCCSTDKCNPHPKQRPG

Left-right determination factor 2 (Homo sapiens), sequence (O00292 whole entry, looked up): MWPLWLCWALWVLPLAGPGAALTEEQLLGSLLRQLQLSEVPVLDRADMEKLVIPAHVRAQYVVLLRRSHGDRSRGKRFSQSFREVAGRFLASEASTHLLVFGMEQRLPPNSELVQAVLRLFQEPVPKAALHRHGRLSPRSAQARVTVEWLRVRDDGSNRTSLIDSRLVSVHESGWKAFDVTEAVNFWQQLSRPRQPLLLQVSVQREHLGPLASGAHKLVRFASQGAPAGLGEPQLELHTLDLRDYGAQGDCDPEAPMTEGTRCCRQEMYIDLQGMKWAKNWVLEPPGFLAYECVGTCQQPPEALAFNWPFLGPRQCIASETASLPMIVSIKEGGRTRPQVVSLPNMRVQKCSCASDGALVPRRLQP
Torsin-1A-interacting protein 1 (Homo sapiens), sequence (Q5JTV8 whole entry, looked up): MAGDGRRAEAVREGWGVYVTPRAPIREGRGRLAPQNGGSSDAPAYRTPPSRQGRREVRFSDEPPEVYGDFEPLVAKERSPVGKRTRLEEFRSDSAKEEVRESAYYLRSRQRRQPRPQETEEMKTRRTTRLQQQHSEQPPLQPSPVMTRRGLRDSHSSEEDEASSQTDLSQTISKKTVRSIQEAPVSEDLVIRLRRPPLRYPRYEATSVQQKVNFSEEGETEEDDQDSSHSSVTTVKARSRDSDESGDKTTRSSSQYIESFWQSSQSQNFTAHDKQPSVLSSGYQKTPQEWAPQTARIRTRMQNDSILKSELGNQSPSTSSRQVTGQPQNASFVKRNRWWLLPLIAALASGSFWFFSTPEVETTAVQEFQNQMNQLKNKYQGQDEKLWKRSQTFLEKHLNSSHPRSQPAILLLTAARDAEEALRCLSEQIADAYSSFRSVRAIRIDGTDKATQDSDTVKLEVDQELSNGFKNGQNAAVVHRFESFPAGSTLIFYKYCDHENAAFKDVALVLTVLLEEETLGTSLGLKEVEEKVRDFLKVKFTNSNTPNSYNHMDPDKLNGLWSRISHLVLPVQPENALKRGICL

Row | SMILES | composite z-score [1] | z-score [2] | composite z-score [3] | composite z-score [4] | composite z-score [5] | composite z-score [6] | composite z-score [7] | composite z-score [8] | composite z-score [9] | composite z-score [10]
1 | O=C1[C@H]2[C@H]3[C@H](O)[C@H](O)CC(=NOC[C@@H](O)COCc4ccco4)[C@H]3CC[C@H]2C(=O)N1Cc1ccc2c(c1)OCO2 | -0.532 | -0.385 | 1.37 | -1.37 | -2.03 | -0.119 | -0.349 | -0.278 | 0.13 | -0.147
2 | CC(C)(C)OC(=O)CC[C@]1(C(=O)NCc2ccccc2)N=C(c2ccc(OCCCO)cc2)O[C@H]1c1ccccc1 | 1.02 | -2.44 | -0.598 | 1.91 | 0.683 | 0.257 | 0.147 | -0.198 | 1.6 | 1.53
3 | CCCCC(=C=CC[C@H](O)c1ccccc1OCCO)C[C@H](O)COCc1ccccc1 | -0.156 | -1.92 | -0.233 | 1.22 | 0.768 | -0.124 | -0.138 | 0 | 1.65 | 1.04
4 | CCOC(=O)[C@H](Cc1ccccc1)NC(=O)CCC1CC(OC(=O)NCc2ccc3c(c2)OCO3)CC2(CCCC(COC(=O)NCc3cccc(C(F)(F)F)c3)O2)O1 (stereo not given in full) | 0.547 | -1.21 | 0.48 | 0.214 | -0.286 | -0.0792 | 0.108 | 0.205 | 0.251 | 0.0294
5 | CC(CCN1CCCCc2nc(C)c(C)cc21)=NOC(C)CN1CCCc2nc(C)c(C)cc21 (stereo not given) | 1.2 | -0.974 | 1.12 | 1.09 | -0.573 | 0.298 | 1.25 | 0.578 | 1.13 | 2.07
6 | CC(C)CON=C1[C@H]2CCn3c(=O)n(-c4ccccc4)c(=O)n3[C@H]2[C@H](O)[C@@H]2O[C@H]12 | -0.626 | -2.53 | 0.598 | -0.148 | -0.687 | -0.291 | -0.267 | -0.269 | 0.14 | 0.0478
7 | COC(=O)[C@H](C)NC(=O)CCC1CC(OC(=O)NCc2cccc3ccccc23)CC2(CCCC(COC(=O)NCCc3ccc(Cl)cc3)O2)O1 (stereo not given in full) | 0.953 | -1.05 | 0.451 | 0.866 | -0.0789 | -0.0075 | -0.138 | -0.213 | 0.33 | 0.171
8 | CO[C@@H]1COC(=O)CC=C[C@@H](C)COC(=O)[C@H](COCc2ccccc2)NC(=O)CC=C[C@H]1C | -0.956 | -0.151 | 1.02 | -0.838 | -1.28 | -0.0721 | 0.0278 | -0.298 | 0.325 | -0.397
9 | COc1ccccc1CN1C(=O)c2ccccc2[C@@]2(Cc3ccccc3N(C(C)C)C2=O)[C@@H]1c1ccc(CO)cc1 | -0.0853 | -0.318 | -0.88 | -0.37 | -0.772 | -0.12 | -0.0553 | 0.005 | -0.509 | 1.12
10 | COC(=O)[C@H]1COC(c2ccc(OCCCO)cc2)=N1 | -1.8 | 0.592 | -0.365 | -0.545 | 0.662 | 0.0108 | -0.276 | 0.221 | 1.94 | -0.373
11 | CC(=O)O[C@H]1C2=C(C(=O)[C@@H]3O[C@@H]31)[C@H]1C(C)O[C@@H]2[C@@]23C(=O)[C@@H]4O[C@@H]4[C@@H](O)C2=CO[C@H](C)[C@@H]13 (stereo not given in full) | -0.667 | -2.66 | 0.552 | -1.17 | -0.891 | -0.101 | -0.13 | -0.18 | -0.25 | -0.858
12 | CCOC(=O)[C@H](Cc1ccccc1)NC(=O)CCC1CC(OC(=O)NCc2ccc3c(c2)OCO3)CC2(CCCC(COC(=O)NCC3CCCCC3)O2)O1 (stereo not given in full) | 1.31 | -0.443 | 0.617 | 0.433 | -0.135 | -0.0179 | -0.299 | -0.167 | 0.517 | 0.629
13 | C#CCCCON=C1C[C@@H](O)[C@@H](O)[C@@H]2[C@@H]3C(=O)N(c4cccc(Oc5ccccc5)c4)C(=O)[C@@H]3CC[C@@H]12 | 1.3 | -0.497 | 0.159 | 0.298 | -0.285 | -0.0808 | -0.0709 | -0.183 | 0.0847 | 0.724
14 | CO[C@@H]1COC(=O)CC=C[C@@H](C)[C@H](OC)COC(=O)[C@H](COCc2ccccc2)NC(=O)CC=C[C@H]1C | -2.18 | -1.36 | 0.62 | -1.07 | -2.36 | -0.232 | -0.302 | -0.625 | 0.0597 | -0.486
15 | C=CC[C@@H]1C=C[C@H](ON=C(C)CCN2CCc3nc(CC)c(CC)cc3C2)[C@@H](CO)O1 | 0.714 | -1.57 | 0.83 | -0.42 | -1.34 | 0.0634 | 0.0952 | 0.222 | 0.779 | 0.243
16 | Cc1ccc(S[C@]2(C(=O)O)CC(=O)N(Cc3ccccc3)[C@@H]2c2ccc(CO)cc2I)cc1 | 0.34 | -1.45 | -0.891 | -0.0405 | -0.0584 | -0.118 | -0.206 | -0.409 | -0.192 | 0.823
17 | CCOc1ccc(N2C(=O)/C(=C/C=C/c3ccccc3OC)S(=O)(=O)C2c2cccc([N+](=O)[O-])c2)cc1 (stereo not given) | -0.432 | -2.17 | 0.49 | 1.27 | 0.545 | 0.0017 | -0.2 | 0.0373 | 0.351 | 0.321
18 | C[C@@H]1CC[C@H]2C(=O)O[C@H](COc3ccc(C(C)(C)C)cc3)CN2[C@H]1c1ccc(Br)cc1 | -0.387 | 0.0366 | 0.113 | -0.11 | 0.347 | 0.721 | -0.415 | -0.514 | -0.15 | 0.323
